Data taken from PubChem BioAssay AID651804 (National Center for Advancing Translational Sciences (NCATS), 2012).
The whole screen tested about 1,200 compounds, of which about 20 (2%) were called active. About 23% were inconclusive and are not listed. Many of the other results were omitted from the sample, so actives are more common in it than they were. A number with no mark means an inactive call. Calls come from the whole dose curve; as a rule, active = well fitted inhibition curve with a large enough effect; inconclusive = small, poorly fitted or top-dose-only effect; inactive = no such curve, though single readings can be large or run the other way.

Target: Transcriptional regulator ERG (Homo sapiens) (UniProt P11308)
Assay: qHTS for Small Molecule Inhibitors of the ERG Ets/DNA interaction: HTRF assay against cherry picks
Details: His-ERG Ets domain with biotin-DNA; series mostly up to 154 µM; activity change, negative = inhibition: at the top concentration
From the text: The Ets family of proteins is a family of ~30 conserved transcription factors defined by the presence of an ~85 amino acid domain referred to as the Ets domain, which mediates sequence-specific DNA binding to a core DNA element GGAA/T.The Ets family member ERG has been linked to several neoplasms. […] More extensive studies of the effects of over-expression of ERG in prostate cells have recently been carried out and have shown that over-expression of ERG results in increased invasion. […] We will carry out a high throughout screen to identify inhibitors of the interaction between ERG and DNA using a fluorescence polarization (FP) assay with a His-tagged ERG Ets domain and fluorescently-labeled DNA probes to develop small molecule inhibitors of this interaction as probes to test this hypothesis and lay the groundwork for the development of targeted therapies against ERG. This is the counterscreen against the cherry picks. NIH Molecular Libraries Probe Production Network [MLPCN] NIH Chemical Genomics Center [NCGC] Grant: NS066464 PI Name: John Bushweller, University of Virgina
2 ul of protein solution (200 nM ERG domain in 300mM KCl, 50mM Tris-HCl, 1mM EDTA, 1mM DTT, pH 7.5); 20 nl Control plate and compound library plate; 2 ul of 200 nM biotin-DNA; incubate for 10 min at RT; 1 ul of anti-His antibody conjugated to the long-life fluorescent cryptate donner […] (5ng/ul) and streptavidin conjugated to the acceptor compound […] (0.2 ng/ul) mix; incubate 10 min and measure FRET (Excitation = 320 nm, Emission = 615, 665 nm).
Potency is the fitted concentration of half-maximal effect.

Sequence of Transcriptional regulator ERG (Homo sapiens) (P11308 whole entry, looked up): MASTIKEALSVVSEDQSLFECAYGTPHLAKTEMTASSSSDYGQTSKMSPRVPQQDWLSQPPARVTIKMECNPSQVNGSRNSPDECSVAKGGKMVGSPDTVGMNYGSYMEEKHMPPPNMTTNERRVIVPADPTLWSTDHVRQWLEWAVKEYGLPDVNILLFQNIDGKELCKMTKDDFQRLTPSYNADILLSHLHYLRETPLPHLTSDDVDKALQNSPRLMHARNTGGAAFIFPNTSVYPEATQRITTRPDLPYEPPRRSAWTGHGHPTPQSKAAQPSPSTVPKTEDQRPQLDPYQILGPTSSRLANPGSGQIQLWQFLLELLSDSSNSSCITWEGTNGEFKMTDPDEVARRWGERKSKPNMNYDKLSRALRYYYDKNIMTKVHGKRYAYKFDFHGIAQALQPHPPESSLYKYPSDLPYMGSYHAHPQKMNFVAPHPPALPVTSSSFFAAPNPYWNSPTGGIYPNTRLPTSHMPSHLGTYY

Row | Structure (SMILES) | Potency | activity change, negative = inhibition [%]
1 | C[N+]1(C)[C@@H]2CC[C@H]1CC(OC(=O)C(CO)c1ccccc1)C2 (stereo not given in full) |  | -26.6
2 | CN1[C@@H]2CCC[C@H]1CC(=O)C2 |  | -23.7
3 | C=C1C2C[C@@]3([C@@H]1O)[C@@H](C[C@@H]2O)[C@@]12C4[C@@H]3C[C@@H]1[C@@](C)(CC[C@@H]2O)CN4CC |  | -25.6
4 | Nc1ccc2nonc2c1[N+](=O)[O-] | 50.1 µM (active) | 
5 | CC(=O)C1(c2ccccc2)CCN(C(=O)C2CCC(=O)N(CCc3cccc(F)c3)C2)CC1 (stereo not given) |  | -19.4
